Screening data as filed in PubChem BioAssay.
TrxR1 inh: rat TrxR1 inhibition; O89049; recombinant rTrxR1, NADPH fluorescence consumption, selenite substrate; Potency, µM (top dose mostly 114 µM), for inactives: at the top dose activity change, negative = inhibition, hits mostly inhibitors; actives 1% (n = 390,000); AID 588453; also: potency is read from the fitted curve at half-maximal effect; nearly all actives have a fitted effect of over 65% in size
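Rat TrxR1 (90 nM in the dispensed reagent) was pre-reduced with 400 uM NADPH for 5 min at room temperature, then incubated with compound for 15 min. After 400 uM selenite was added, NADPH fluorescence (Ex 340/Em 450 nm) was followed for 8 min.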
TrxR1 substrate: substrates of rat thioredoxin reductase 1; Potency, µM (doses to about 114 µM), for inactives: top-dose activity change, negative = substrate turnover; purified TrxR1 substrate turnover, NADPH consumption readout; actives 0.01% (n = 390,000); AID 588456; O89049; also: potency is read from the fitted curve at half-maximal effect; nearly all actives have a fitted effect of over 50% in size
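Rat TrxR1, dispensed at 90 nM, was prereduced with 400 uM NADPH (final) for 5 min at ~22 deg C, then incubated with compound 15 min before 400 uM selenite. A first-read NADPH fluorescence drop versus no-compound background flagged substrates.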
RORg inh: blocks mouse ROR gamma transcriptional activity; Drosophila S2 Gal4-RORgamma UAS-luciferase reporter, 20 h; actives 5.4% (n = 310,000); AID 2551; P51450; Potency, µM (doses to about 53.6 µM), inactives show top-dose activity change, negative = inhibition, usual class: inhibitors; also: potency is read from the fitted curve at half-maximal effect; nearly all actives have a fitted effect of over 60% in size
Target sequence (P51450 whole entry, looked up, the tested form may be a part): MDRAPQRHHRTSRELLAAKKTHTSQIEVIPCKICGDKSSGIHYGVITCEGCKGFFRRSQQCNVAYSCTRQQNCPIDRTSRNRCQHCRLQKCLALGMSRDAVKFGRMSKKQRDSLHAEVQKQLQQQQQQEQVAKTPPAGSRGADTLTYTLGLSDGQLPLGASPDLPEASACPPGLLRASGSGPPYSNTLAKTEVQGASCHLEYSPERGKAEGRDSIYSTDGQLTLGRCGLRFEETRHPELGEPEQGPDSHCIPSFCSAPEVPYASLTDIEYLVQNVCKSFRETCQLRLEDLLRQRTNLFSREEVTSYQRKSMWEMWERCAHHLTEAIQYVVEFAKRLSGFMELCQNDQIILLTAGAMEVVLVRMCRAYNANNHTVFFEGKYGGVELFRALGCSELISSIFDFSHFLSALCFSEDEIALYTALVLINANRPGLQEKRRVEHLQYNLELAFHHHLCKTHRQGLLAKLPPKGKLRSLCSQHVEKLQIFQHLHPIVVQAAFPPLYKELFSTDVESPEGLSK
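Compounds are pin-transferred onto Drosophila Schneider cells expressing a copper-inducible Gal4–ROR gamma transactivation domain fusion. After 1 hr, copper sulfate is added to 700 uM final; luciferase is read 20 hr later.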
Gal4-VP16 FLuc: Gal4-VP16 reporter inhibition counter-screen; Drosophila S2 Gal4-VP16 UAS-luciferase, luminescence, 20 h; Potency, µM (titrated, usually from 53.6 µM), for the others: at the highest dose activity, negative = inhibition, actives largely listed as inhibitors; actives 3.5% (n = 310,000);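 also: Gal4-VP16 expression switched on by copper sulfate through the metallothionein promoter; potency is read from the fitted curve at half-maximal effect; nearly all actives have a fitted effect of over 50% in size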
GALK inhibitor: inhibitors of human galactokinase; Purified GALK, Kinase-Glo residual ATP luminescence; Potency, µM (titrated, usually from 57.5 µM), for the others: at the highest dose activity change, negative = inhibition, actives largely listed as inhibitors; actives 0.007% (n = 270,000); P51570; also: potency is read from the fitted curve at half-maximal effect
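GALK at 5 nM final was combined with compound, 35 uM ATP and 100 uM galactose in HEPES pH8.0 with MgCl2 and DTT. The reaction ran one hour at room temperature before luminescent ATP detection.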
FBPA coupling cs: counter-screen for Giardia aldolase inhibitors: coupling enzyme system; coupling enzyme system counterscreen, AmpLite Red fluorescence; activity change, negative = inhibition, % at 58.2 µM, hits read low; actives 0.67% (n = 290,000); in the data active = activity change below about -30%
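Activity here indicates interference with the coupling reaction, not aldolase inhibition. Compounds at 57.5 uM final met coupling enzymes for 10 min at RT; substrate and AmpLite Red detection followed, with a 525/598 nm fluorescence read after 20 min.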
Active calls of the source: *; ? = inconclusive; / = no result given; ! = not active in a repeat; [ ] = remark or other dose. In the library only some 5.9% were active in any assay of this set; here they are far more common. Unless noted, calls follow the shape of the dose curve; as a rule, active = well fitted curve in the direction sought with a large enough effect; inconclusive = small, poorly fitted or top-dose-only effect, or another doubt; inactive = no such curve, though single readings can be large; an effect the other way counts as inactive or inconclusive. % is scaled to controls: 0 for no effect and ±100 for the full control effect.

SMILES	TrxR1 inh	TrxR1 substrate	RORg inh	Gal4-VP16 FLuc	GALK inhibitor	FBPA coupling cs
CON/C=N/C(=S)Nc1ncc(C(F)(F)F)cc1Cl	0%	6%	0.56µM*	?	-2%	-3
CC(C)Cn1c(-c2ccc(Br)o2)n[nH]c1=S	8%	6%	6.3µM*	?	2%	3
Cc1ccc(NC(=S)N(CCN2CCCCC2)Cc2ccco2)cc1Cl	0%[57.1 µM]	6%[57.1 µM]	14µM*	?	-1%	0
CC1CN(C(=O)C2CCCC2)C(C)CN1C(=O)C1CCCC1 (stereo not given)	-13%	-13%	0%	4%	0%	5
O=C(NC1CCCc2c1cnn2-c1ccccc1F)c1ccccn1 (stereo not given)	16%	-7%	52%	3%	-5%	-1
Cc1ccsc1/C=N\NC(=O)CC(=O)NCc1ccccc1	5%[57.1 µM]	2%[57.1 µM]	1%	9%	-1%	-36*
Cc1cccc(C(=O)CC(=O)c2cc(Cl)ccc2O)c1	-4%	2%	?	?	0%	1
CC(=O)N(C)c1ccc(NC(=O)/C=C/c2ccccc2Cl)cc1	19%[57.1 µM]	-1%[57.1 µM]	1.1µM*	18µM*	-2%	-4
CC1=C(C(=O)OC(C)C)C(c2cccs2)NC(=S)N1 (stereo not given)	-24%	-10%	13µM*	?	0%	3
COC(=O)C1=C(C)NC(=S)NC1c1ccc(-c2cc(Cl)ccc2Cl)o1 (stereo not given)	32µM*	3%	4µM*	4.5µM*	-1%	0
Cc1csc(NC(=O)/C=C/c2ccc(C)o2)n1	?	-2%	4.5µM*	-17%	2%	-14
CCCCNC(=O)CNC(=S)N(Cc1ccccc1F)C1CCCCC1	23%[57.1 µM]	5%[57.1 µM]	13µM*	-15%	5%	6
COc1ccc(Cl)cc1NC(=O)COC(=O)c1ccc(Cl)nc1	34%	2%	/	/	/	/
O=c1c(O)cc(C2Oc3cc(O)cc(O)c3CC2O)cc2c(C3Oc4cc(O)cc(O)c4CC3O)cc(O)c(O)c12 (stereo not given)	/	/	-7%	-27%	/	-75*
S=C(NCc1ccccc1)Nc1cccc(Cl)c1	-15%	-13%	5.6µM*	13µM*	0%	3
CC(=O)N1CCN(C(=O)CCNC(=O)c2ccc(Br)cc2)CC1	-2%[57.1 µM]	-3%[57.1 µM]	/	/	/	/
CCCCNS(=O)(=O)c1ccc(NC(=O)c2cccs2)cc1	7%	-3%	?	-8%	0%	0
CSC1=NC(C)(C)C=C(/C=C/c2ccc(Cl)cc2Cl)N1	?	5%[57.1 µM]	?	-15%	-3%	-10
Cc1csc(NC(=O)c2cc(-c3ccco3)nc3ccccc23)n1	?	10%	?	?	-3%	-3
COC(=O)N/N=C/c1cc(N=Nc2ccccc2)ccc1O	10%	0%	1.1µM*	?	2%	-3
C=CCn1c(C)cc(C(=O)Cn2nc(C(=O)O)c3ccccc3c2=O)c1C	20%	-3%	16µM*	?	15%	0
COc1ccc(CN2CCN(C(=O)CCC(=O)Nc3nnc(C4CCCCC4)s3)CC2)cc1F	-5%	-4%	34%	-22%	3%	/
Cc1cccc(-n2c(-c3ccccc3)c[nH]c2=S)c1C	-14%	9%	2.2µM*	7.1µM*	-4%	-3
CS(=O)(=O)Nc1cccc2cccnc12	-8%	-6%[57.1 µM]	6.3µM*	7.9µM*	5%	-3
CCOc1ccc2c(c1)ncn2Cc1ccccc1	7%[57.1 µM]	6%[57.1 µM]	11µM*	1%	1%	0
SMILES	TrxR1 inh	TrxR1 substrate	RORg inh	Gal4-VP16 FLuc	GALK inhibitor	FBPA coupling cs
Cc1ccc(NC(=S)NNC(=O)Cn2nc(C(F)F)cc2C(F)F)cc1	?	-5%	2.2µM*	-25%	2%	0
Cc1cc2ccccn2c1C(=O)c1cccc([N+](=O)[O-])c1	23%[57.1 µM]	12%[57.1 µM]	26%	-6%	0%	-4
COc1cccc2cc(C(C)N(CCCN3CCOCC3)C(=S)Nc3cc(C)ccc3C)oc12 (stereo not given)	4%	-6%	11µM*	6%[10 µM]	-1%	0
CCCN(CCC)c1nc(N)nc(-c2cc(Cl)ccc2OC)n1	7%[57.1 µM]	1%[57.1 µM]	16µM*	-11%	-1%	-1
O=C(NCc1ccc(Cl)cc1)[C@@H]1CCCN1S(=O)(=O)c1ccc(Cl)cc1	21%[57.1 µM]	9%	/	/	/	/
C[C@H](Cc1ccc(O)c(O)c1)[C@@H](C)Cc1ccc(O)c(O)c1	13µM*	8%[57.1 µM]	/	/	/	/
Cc1ccc(C)c(NC(=S)NC2CC3CCCC(C2)N3CC(C)C)c1 (stereo not given)	-18%	-4%	14µM*	?	1%	1
CC1(C)NC(=O)N(c2ccc([N+](=O)[O-])c(C(F)(F)F)c2)C1=O	18%[57.1 µM]	5%[57.1 µM]	?	16µM*!	/	3
Cc1ccn2c(NC(=O)c3ccccc3)c(-c3cccs3)nc2c1	22%	5%	-1%	7%	-1%	4
COc1ccccc1/C=N/NC(=O)c1ccc(-c2ccccc2)cc1	7%	-4%	11µM*	?	-1%	0
O=C(OCc1nnc(-c2ccccc2)o1)C1CC(=O)N(c2ccccc2)C1 (stereo not given)	6%	1%	-4%	-9%	2%	4
Cc1sc2nc(CSc3ncn[nH]3)[nH]c(=O)c2c1C	12%[57.1 µM]	-1%[57.1 µM]	0%	1%	-1%	4
CCOc1ccc(-c2n[nH]c(C)c2Oc2ccccc2OC)c(O)c1	1%	-4%	2.2µM*	2.5µM*	2%	0
Cc1cc(Cl)c(OCCCn2cncn2)c(Br)c1	-3%	-6%	17%	1%	0%	-1
COc1ccc(-c2cn3cccc(C)c3n2)cc1F	-2%[57.1 µM]	46%	-5%	-14%	-1%	-29
Cc1ccccc1CSCCNC(=S)Nc1ccccc1	12%[57.1 µM]	5%[57.1 µM]	2.2µM*	7.1µM*	3%	-2
O=S(=O)(/C(=C\c1ccc(C(F)(F)F)cc1)c1nc2ccccc2[nH]1)c1ccccc1	4.5µM*	-2%	/	/	/	/
O=C(Nc1cc(C(F)(F)F)ccc1N1CCOCC1)c1ccco1	27%	28%	43%	1%	1%	3
COc1ccc(N2C(=O)/C(=C\c3ccco3)N=C2SCC(=O)NC(C)C)cc1Cl	3%[57.1 µM]	8%[57.1 µM]	?	?	-2%	0
O=C(Nc1nc2ccccc2[nH]1)c1cccc(Cl)c1	6%	-3%	4µM*	4.5µM*	-3%	0
